Here are results for 40 compounds from PubChem BioAssay (Tox21).

Structures are written as SMILES. Records with an inconclusive call do not appear. Entries that show only a call come without a potency. Values without a mark were called inactive. Activity calls are given as the source filed them. Calls come from the whole dose curve; as a rule, active = well fitted activation curve with a large enough effect in the repeat runs; inconclusive = weak or mixed curves; inactive = no such curve, though single readings can be large or run the other way.
Potency is the fitted concentration of half-maximal effect.

In the experiment the target is Nuclear receptor subfamily 1 group I member 2 (Homo sapiens) (UniProt O75469). As to the kind of experiment: Human pregnane X receptor (PXR) small molecule agonists, qHTS assay (AID 1346982). Note: nearly all actives have a fitted effect of over 35% in size. The following applies: PXR-Luc HepG2, CYP3A4 luciferase reporter, 24 h; series mostly up to 92.4 µM. An excerpt: National Center for Advancing Translational Sciences [NCATS]
Nuclear receptor subfamily 1 group I member 2 (Homo sapiens), sequence (O75469 whole entry, looked up): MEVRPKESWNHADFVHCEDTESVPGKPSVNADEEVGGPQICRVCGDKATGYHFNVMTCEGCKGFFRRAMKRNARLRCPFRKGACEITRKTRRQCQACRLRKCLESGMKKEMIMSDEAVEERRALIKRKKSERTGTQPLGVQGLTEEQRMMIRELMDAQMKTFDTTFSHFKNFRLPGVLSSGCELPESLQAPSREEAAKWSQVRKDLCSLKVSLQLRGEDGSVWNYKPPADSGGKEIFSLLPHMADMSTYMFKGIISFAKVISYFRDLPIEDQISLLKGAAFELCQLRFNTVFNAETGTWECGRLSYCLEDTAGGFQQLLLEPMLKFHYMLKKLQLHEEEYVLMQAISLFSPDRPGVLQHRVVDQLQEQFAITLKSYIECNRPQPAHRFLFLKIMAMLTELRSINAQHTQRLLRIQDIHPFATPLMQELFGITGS
NIH Chemical Genomics Center [NCGC]
U.S. Environmental Protection Agency [EPA]
National Institutes of Environmental Health Sciences [NIEHS]
National Toxicology Program [NTP]
The human pregnane X receptor (hPXR) regulates the expression of several drug metabolizing enzymes and induction of these proteins is a major mechanism for developing drug resistance in cancer. One such key enzyme catalyzing the drug metabolism is cytochrome P450 3A4 (CYP3A4). Changes in CYP3A4 expression affect drug metabolism, thereby reducing the therapeutic efficacy and altering toxicological response to a drug and which finally causes adverse drug interaction. To screen Tox21 libraries for compounds that activate hPXR-mediated CYP3A4 gene expression, PXR-Luc HepG2 cells were used.
PXR-Luc HepG2 cells were dispensed at 2,000 per well in 5uL of assay medium containing 5% charcoal-stripped FBS into white solid bottom 1536-well plates (Corning Life Sciences, Corning, NY) using a Multidrop Combi (Thermo Scientific, Waltham, MA) dispenser. The assay plates were incubated at 37 C and 5% CO2 for 5hr, and then 23nL of compounds dissolved in DMSO and positive control were transferred using a Pintool station (Wako, San Diego, CA). The assay plates were incubated at 37C and 5% CO2 for 24hr. For luciferase read, 4uL of ONE-Glo reagent (Promega Corporation, Madison, WI) was added to each well of the assay plates using Flying Reagent Dispenser (FRD, Aurora Discovery, San Diego, CA) and incubated the assay plates at room temperature for 30min. The luminescence signal was quantified using a ViewLux plate reader (Perkin Elmer, Shelton, CT).
Consider `NC(=O)N(O)[C@@H]1C=C[C@H](Oc2cccc(Oc3ccc(F)cc3)c2)C1`, for which the Potency is 19.3 µM (active).

Consider `O=[N+]([O-])c1cccc(S(=O)(=O)NCCNS(=O)(=O)c2cccc([N+](=O)[O-])c2)c1`, for which the Potency was 13.3 µM (active).

`CCOC(=N)CC(=O)OCC`: the Potency entry was “inactive”.

`O=C(CCCN1CCN(c2ccc(F)cc2)CC1)NC1c2ccccc2CSc2ccccc21` (stereo not given): the Potency result was “inactive”.

For `CC(C)CCCC(=O)O`, the Potency entry was “inactive”.

As to `COC(=O)c1cc(S(N)(=O)=O)ccc1OC`, the Potency entry was “inactive”.

`CC(C)OCC1CO1` (stereo not given): the Potency result was “inactive”.

Turning to `Cc1cc(OI)c(C(C)C)cc1-c1cc(C(C)C)c(OI)cc1C`, the Potency was 29.8 µM (active).

Regarding `CC(C)C(=O)O`, the Potency entry was “inactive”.

With `Nc1ccc(S(=O)(=O)O)c(N)c1`, the Potency result was “inactive”.

Consider `CC(N)CN` (stereo not given), for which the Potency entry is “inactive”.

With `CCCCCCOC(=O)CCCCCCCC(=O)OCCCCCC`, the Potency result was “inactive”.

Regarding `CCC(C(=O)OCCOCCN(CC)CC)c1ccccc1` (stereo not given), the Potency entry is “inactive”.

`[O]=[Bi]`: the activation is 1.61% [at 8.39 µM].

Take `CCCCC(=O)O[C@]1(C(=O)CO)[C@@H](C)C[C@H]2[C@@H]3CCC4=CC(=O)C=C[C@]4(C)[C@@]3(F)[C@@H](O)C[C@@]21C`: the Potency is 34.4 µM (active).

Consider `COc1cc2ncnc(Nc3ccc(F)c(Cl)c3)c2cc1OCCCN1CCOCC1`, for which the Potency result is “inactive”.

On to `O=C(Nc1ccc([N+](=O)[O-])cc1)Nc1ccc([N+](=O)[O-])cc1`, for which the Potency result was “inactive”.

As for `CC(=O)[C@H]1CC[C@H]2[C@@H]3C=CC4=CC(=O)CC[C@@]4(C)[C@@H]3CC[C@]12C`, the Potency was 26.6 µM (active).

With `CC(=N\O)/C(C)=N/O`, the Potency result was “inactive”.

With `CC(CCO)CCc1ccccc1` (stereo not given), the Potency entry was “inactive”.

For `CC(C)(C)CC(C)(C)c1ccc(OCCO)cc1`, the Potency was 15.3 µM (active).

On to `CCCCC(CC)C(=O)OCCOCCOCCOCCOC(=O)C(CC)CCCC` (stereo not given), for which the Potency was 48.6 µM (active).

Turning to `O=C(CCCCCCCCC#CI)Oc1ccccc1`, the Potency result was “inactive”.

For the compound `CCCCCC=CCC=CCCCCCCCC(=O)OCC`, the Potency is 29.8 µM (active).

Regarding `NCC1CCCC(CN)C1` (stereo not given), the Potency entry is “inactive”.

Consider `CC1=NN(c2ccc(C(=O)O)cc2)C(=O)C1`, for which the Potency result was “inactive”.

For `Cc1cc(S(=O)(=O)O)ccc1N=Nc1c(O)ccc2ccccc12`, the Potency entry is “inactive”.

On to `CCC(C)=O`, for which the Potency result is “inactive”.

As for `O=C(O)c1cccc(O)c1`, the Potency entry is “inactive”.

In the case of `CCCOC(=O)c1ccc(N)cc1`, the Potency entry was “inactive”.

Turning to `O=C(O)c1snc(Cl)c1Cl`, the Potency result was “inactive”.

Regarding `Nc1ccc(S(=O)(=O)O)cc1`, the Potency result was “inactive”.

Regarding `CN1Cc2cc(C(=O)N3CCC(C4CCNCC4)CC3)ccc2N[C@@H](CC(=O)O)C1=O`, the Potency result was “inactive”.

As for `CCCOC(=O)c1ccc(C(=O)OCCC)nc1`, the Potency result is “inactive”.

Regarding `CC(C)(C)C(=O)O`, the Potency entry was “inactive”.

Take `NC(=O)Cn1c(=O)cc(CCN2CCN(c3nccc4sccc34)CC2)c2ccc(F)cc21`: the Potency entry was “inactive”.

As to `C=CCOC(=O)/C=C\C(=O)OCC=C`, the Potency entry is “inactive”.

Consider `Nc1ccc(Cl)cc1[N+](=O)[O-]`, for which the Potency is 60.5 µM (active).

As for `COC(=O)[C@@H]1CC2=CC(=O)CC[C@]2(C)[C@@]23O[C@@H]2C[C@@]2(C)[C@@H](CC[C@@]24CCC(=O)O4)[C@H]13`, the Potency entry is “inactive”.

On to `COc1cc2c(N3CCN(C(=O)Nc4ccc(OC(C)C)cc4)CC3)ncnc2cc1OCCCN1CCCCC1`, for which the Potency result is “inactive”.
